Screening data from PubChem BioAssay.
JMJD2E inh = inhibitors of human JMJD2E histone demethylase; B2RXH2; JMJD2E catalytic domain, FDH-coupled NADH fluorescence (FDH is formaldehyde dehydrogenase); Potency, µM (top dose mostly 57.1 µM), for the others: top-dose activity change, negative = inhibition, hits mostly inhibitors; hit rate 1.6% among 230,000;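 note: 0% = wells with enzyme and -100% = buffer wells without enzyme; nearly all actives have a fitted effect of over 50% in size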
Target sequence (B2RXH2 1-337 limits assumed): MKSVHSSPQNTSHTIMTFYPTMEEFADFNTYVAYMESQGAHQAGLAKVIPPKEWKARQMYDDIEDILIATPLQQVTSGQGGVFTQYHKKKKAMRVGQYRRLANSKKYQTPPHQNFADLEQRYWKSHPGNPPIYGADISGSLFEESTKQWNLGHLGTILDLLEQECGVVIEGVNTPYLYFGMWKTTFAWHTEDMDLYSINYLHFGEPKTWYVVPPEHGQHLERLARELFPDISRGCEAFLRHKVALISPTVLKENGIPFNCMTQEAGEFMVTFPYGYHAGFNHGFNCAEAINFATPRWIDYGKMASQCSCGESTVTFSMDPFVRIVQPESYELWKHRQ
LMNA splice mod = LMNA splicing modulation | Potency, µM (series often up to 46.1 µM), inactives show at the highest dose ratio change, negative = inhibition, actives largely listed as inhibitors | hit rate 0.01% among 200,000 | HeLa LMNA splicing GFP/RFP minigene ratio, 48 h; active = well fitted inhibition curve with a large enough effect in the signal ratio, with a control signal flat, not every such curve was filed as active; inconclusive = small, poorly fitted or top-dose-only effect, or effect the other way, or a change in a side signal; the % refers to the signal ratio; note: % is set by controls: 0 for no effect and ±100 for the full control effect
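Read-out is the ratio of GFP to DsRed2 object intensity, acquired by 488 nm laser-scanning cytometry on HeLa lamin A-EGFP minigene reporter cells. Compound incubation 48 hrs at 37 °C in Opti-MEM with 2% FBS; DMSO 0.5% final.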
HttQ103 aggreg = mutant huntingtin aggregation inhibition; PC12 HttQ103-GFP aggregates, Acumen cytometry, 40 h; Potency, µM (titrated, usually from 46.1 µM), without a hit: top-dose activity change, negative = inhibition, actives largely listed as inhibitors; hit rate 1.1% among 220,000; AID 1688; active = well fitted curve in the direction sought with a large enough effect; inconclusive = small, poorly fitted or top-dose-only effect, or another doubt; inactive = no such curve, though single readings can be large; an effect the other way counts as inactive or inconclusive; note: % is set by controls: 0 for no effect and ±100 for the full control effect; nearly all actives have a fitted effect of over 60% in size
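Steps: seed 1500 PC12 HTTQ103-GFP cells/well; add tebufenozide, 100 nM final; add compound titration; add ATPLite reagent; quantify GFP aggregates by laser scanning cytometry.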
ALDH1A1 block = inhibitors of human aldehyde dehydrogenase 1A1; P00352; Purified ALDH1A1, NADH fluorescence, propionaldehyde substrate; hit rate 7.3% among 220,000; Potency, µM (doses to about 75.3 µM), inactives show at the top dose activity, negative = inhibition, actives largely listed as inhibitors;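 note: plate controls were no enzyme wells and a reference inhibitor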
HPGD block = blocks human HPGD enzyme activity; P15428; purified HPGD, NADH fluorescence kinetic, PGE2 substrate; Potency, µM, inactives show at the top dose activity change, negative = inhibition, actives largely listed as inhibitors; hit rate 4.3% among 150,000; AID 894; note: % is set by controls: 0 for no effect and ±100 for the full control effect
Target sequence (P15428 whole entry, looked up): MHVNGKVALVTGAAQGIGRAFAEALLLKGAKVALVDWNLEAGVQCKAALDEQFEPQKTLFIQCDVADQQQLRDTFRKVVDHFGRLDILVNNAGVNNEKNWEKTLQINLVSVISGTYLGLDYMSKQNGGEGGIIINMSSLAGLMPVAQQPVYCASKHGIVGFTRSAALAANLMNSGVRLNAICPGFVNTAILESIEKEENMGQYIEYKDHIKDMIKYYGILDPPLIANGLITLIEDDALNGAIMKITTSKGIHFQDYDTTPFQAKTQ
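20 nM HPGD preincubated 15 min at room temperature with compound in 50 mM Tris-HCl pH 8, 0.01% Tween 20. Started with 1 mM NAD+ and 30 uM prostaglandin E2; NADH fluorescence (360/450 nm) read 5 times over 30-s intervals, last minus first.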
HTT cytoprotect = protects HTT-Q103 PC12 cells, measured by ATP. PC12 HTT-Q103 induced, cytoprotection, ATP luminescence, 40 h. Potency, µM (series often up to 56.4 µM), without a hit: cytoprotection (ATP increase), actives largely listed as activators. hit rate 0.14% among 230,000. AID 1471; active = well fitted curve in the direction sought with a large enough effect; inconclusive = small, poorly fitted or top-dose-only effect, or another doubt; inactive = no such curve, though single readings can be large; an effect the other way counts as inactive or inconclusive; note: % of control where 0% means no effect; nearly all actives have a fitted effect of over 45% in size
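Quantitative HTS on tebufenozide-induced (100 nM) PC12 cells expressing HTTQ103 exon 1–GFP; compounds tested as a concentration series; survival measured via cellular ATP.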
Active calls of the source: *; u = inconclusive; x = not tested or not shown; ! = not confirmed by another sample; [ ] = dose if it differs, or a comment. In the library only some 9.2% were active in any assay of this set; here they are far more common. Unless noted, calls come from the whole dose curve; as a rule, active = well fitted inhibition curve with a large enough effect (not every such curve was filed as active); inconclusive = small, poorly fitted or top-dose-only effect, or another doubt; inactive = no such curve, though single readings can be large or run the other way. Potency is the fitted concentration of half-maximal effect.

SMILES	JMJD2E inh	LMNA splice mod	HttQ103 aggreg	ALDH1A1 block	HPGD block	HTT cytoprotect
CCN1CCN(c2ccc(NC(C)=O)cc2Cl)CC1	-9%	23%[46 µM]	-2%[9.22 µM]	-1%	x	-3%[10 µM]
CC(C)(C)c1ccc(C(=O)NC(=S)Nn2cnnc2)cc1	2%	-7%	-2%	9.5µM*	x	-16%[10 µM]
O=C(OCC(=O)c1ccc([N+](=O)[O-])cc1)/C(=C/c1ccc(Cl)cc1)NC(=O)c1ccccc1	-10%	-1%	-14%	7.9µM*	-15%	x
O=C(CN1CCCCC1)c1ccccc1Cl	-5%	-3%	-3%	13µM*	-18%	10%[10 µM]
Cl/C=C/Cl	x	x	x	16%	-13%	3%
C=CCn1c(O)c(C(CC)=Nc2cc(OC)ccc2OC)c(=O)[nH]c1=O	-23%	-9%	2%	u	-29%	-18%[0.074 µM]
CSc1ccc(C(=O)C(C)(C)N2CCOCC2)cc1	-3%	3%	-8%	8.9µM*	-7%	-4%
COc1ccc(N=Nc2c(O)[nH]c(=S)[nH]c2=O)cc1	-5%	-6%[9.22 µM]	18%	-3%	x	-64%
C=CCOC(=O)COc1cc(C)cc2oc(=O)c3c(c12)CCC3	u	4%	6%	u	u	9%
CN(C)C(=S)SSC(=S)N(C)C	25µM*	u	1µM*!	0.079µM*	0.71µM*	-309%
O=C(CN1CCCCC1)c1ccccc1F	-3%	u	13%	3%	x	-23%
Cc1ccc(-n2nc(C)c3c2OC(N)=C(C#N)C3c2cccs2)cc1 (stereo unspecified)	-2%	-3%	17%	13µM*	-13%	-2%[10 µM]
COC1=C[C@H]2[C@@H]3Cc4ccc(OC)c(O)c4[C@@]2(CCN3C)CC1=O	x	x	x	x	x	15%
O=C1OC(c2cc(I)c(O)c(I)c2)(c2cc(I)c(O)c(I)c2)c2ccccc21	x	x	x	-4%	11µM*	u
Cc1ccc(-c2cc(-c3ccc(C)cc3)[n+](C)o2)cc1	u	u	3.2µM*	u	u	x
CCC(NC(=O)OC(C)(C)C)C(=O)Oc1cc(C)cc2oc(=O)c3c(c12)CCC3 (stereo unspecified)	4%	4%	-27%	u	-7%	-4%
COc1cc2c(cc1OC)[C@@H]1C(=O)c3ccc(OC)c(CC=C(C)C)c3OC1CO2 (stereo partly specified)	18µM*	u	x	u	-28%	x
CCOc1ccc(N2C(=O)/C(=C\c3cccs3)C(=O)NC2=S)cc1	-4%	-18%[46 µM]	16%	18µM*	x	16%
COC(=O)C1=Nc2ccccc2/C1=C\c1c(O)n(-c2cc(OC)ccc2OC)c(=O)[nH]c1=O	u	3%	-10%	u	14µM*	x
O=c1[nH]c(=O)n(Cc2ccccc2)c(O)c1/C=C1\C=Nc2ccccc21	-17%	x	12%	u	x	-1%[10 µM]
N#CCBr	x	x	x	-9%	-9%	-3%
COc1ccc(C2=NCC(=O)N(CC(=O)NCc3ccco3)c3sc4c(c32)CCCC4)cc1	5%	u	2%	16µM*	-6%	-5%
COc1ccc(C(=O)C(Cc2ccccc2)N(C)C)cc1 (stereo unspecified)	-4%	-7%	-25%	28µM*	-4%	-7%[0.074 µM]
CC1(C)CN=C(Nc2ccc(F)c(F)c2)S1	2%	-2%	-20%	-4%	25µM*	-9%
CN1C(=O)C(=Cc2ccc(-c3cccc(Cl)c3)o2)C(=O)N(C)C1=O	-4%	-8%	-17%	u	7.9µM*	x
SMILES	JMJD2E inh	LMNA splice mod	HttQ103 aggreg	ALDH1A1 block	HPGD block	HTT cytoprotect
CC[C@H]1CN2CC[C@@H]1C[C@@H]2[C@H](O)c1ccnc2ccccc12	x	x	x	x	x	-9%
O=[N+]([O-])c1ccc(N2CCNCC2)cc1N1CCCCC1	-1%	x	-2%[9.22 µM]	u	x	-3%[10 µM]
CC1CCCCC1NC(=O)Cn1nnc2ccccc2c1=O (stereo unspecified)	-7%	-15%[46 µM]	8%	u	x	-33%
O=c1[nH]c(=O)n(CCc2ccc(F)cc2)c(O)c1C=NCc1ccc2c(c1)OCO2	-3%	-9%	1%	11%	u	5%[10 µM]
CCC1(c2ccccc2)C(=O)N(C)C(=O)N(C)C1=O	1%	1%	-6%	2%	5%	-30%
COC(=O)[C@@H]1C[C@@]2(O)[C@@H](O)[C@@H](O)[C@@H](O)C[C@H]2N1Cc1cccnc1	-4%	x	x	-7%	0%	-7%
Cc1ccc(C(=O)NC(=S)NNS(=O)(=O)c2ccc(C)cc2)cc1	-15%	8%	29%	-11%	16µM*	x
C/C=C(\C)C(=O)O[C@@H]1C(C)=C2[C@H]([C@@H]1OC(=O)CCCCCCC)[C@@](C)(OC(C)=O)C[C@@H](OC(=O)CCC)[C@@]1(O)[C@H]2OC(=O)[C@]1(C)O	x	x	x	x	x	-80%[1.9 µM]
O=C(O)/C=C\C(=O)Nc1ccc(Oc2ccc(Br)cc2)cc1	4%	22%[46 µM]	x	1.4µM*	x	x
CN(C)NC(=O)CCC(=O)O	x	x	x	1%	-5%	-3%
COC1=CC(=O)OC(CCc2ccccc2)C1 (stereo unspecified)	x	x	x	-9%	-6%	-16%
Cc1[nH]c(=O)[nH]c(=O)c1/C=C/C(=O)OCC(C)C	-5%	u	-1%	u	u	-5%[10 µM]
N[C@H](Cn1cc(I)c(=O)[nH]c1=O)C(=O)O	x	x	x	x	x	-13%[1.9 µM]
CCCCOC(=O)COc1cc(C)cc2oc(=O)c3c(c12)CCC3	u	0%	-1%	10µM*	-22%	1%
CC(C)Nc1ccc(Nc2ccccc2)cc1	x	1.4µM*	-29%	8.9µM*	-14%	5%
C[C@H]1C[C@@H](C)C(=O)[C@@H]([C@H](O)CC2CC(=O)NC(=O)C2)C1	5%	u	0.35µM*	-10%	-9%	-48%[10 µM]
CCC(C)C(=O)OC1C(O)C2C(CN3CC(C)CCC3[C@]2(C)O)C2C[C@]34O[C@@]5(O)C(OC(=O)C(C)(O)C(C)O)CCC3(C)C5C(OC(C)=O)C(OC(C)=O)C4[C@@]21O (stereo partly specified)	-6%	x	x	9%	-8%	6%
CC(C)[C@]1(O)[C@@H](OC(=O)c2ccc[nH]2)[C@]2(O)[C@@]3(C)C[C@@]4(O)O[C@@]5([C@H](O)[C@@H](C)CC[C@]35O)[C@]2(O)[C@]41C	x	x	x	3%[13.5 µM]	-7%	8%[10 µM]
CC(=O)O.CC(=O)O.[Cd]	20µM*	u	x	13µM*	-11%	x
CCOc1ccccc1OCCCCN1CCCC1	0%	-2%	-17%	22µM*	-8%	4%
CC(C)c1cc2c(c(O)c1O)[C@@]1(C(=O)O)CCCC(C)(C)[C@@H]1CC2	x	x	x	14µM*	16µM*	x
O=C(Cc1ccccc1)N1CCN(Cc2ccc([N+](=O)[O-])cc2)CC1	u	5%	-22%	u	-3%	x
Nc1ncnc2c1ncn2[C@@H]1O[C@H](COP(=O)(O)OP(=O)(O)CP(=O)(O)O)[C@@H](O)[C@H]1O	x	x	x	u	x	3%
